# Measured values taken from PubChem BioAssay (Tox21).
# Where “and” joins values, the source holds several entries; their conditions need not be identical. Equal entries are not always repeated. Results filed as inconclusive are left out. Entries that show only a call come without a potency. Some compounds were tested as several samples or in several runs, with calls that do not always agree. Calls of active or inactive are those of the source. Calls come from the whole dose curve; as a rule, active = well fitted activation curve with a large enough effect in the repeat runs; inconclusive = weak or mixed curves; inactive = no such curve, though single readings can be large or run the other way.
# Biological target: Nuclear receptor subfamily 1 group I member 2 (Homo sapiens) (UniProt O75469)
# Sequence (O75469 whole entry, looked up): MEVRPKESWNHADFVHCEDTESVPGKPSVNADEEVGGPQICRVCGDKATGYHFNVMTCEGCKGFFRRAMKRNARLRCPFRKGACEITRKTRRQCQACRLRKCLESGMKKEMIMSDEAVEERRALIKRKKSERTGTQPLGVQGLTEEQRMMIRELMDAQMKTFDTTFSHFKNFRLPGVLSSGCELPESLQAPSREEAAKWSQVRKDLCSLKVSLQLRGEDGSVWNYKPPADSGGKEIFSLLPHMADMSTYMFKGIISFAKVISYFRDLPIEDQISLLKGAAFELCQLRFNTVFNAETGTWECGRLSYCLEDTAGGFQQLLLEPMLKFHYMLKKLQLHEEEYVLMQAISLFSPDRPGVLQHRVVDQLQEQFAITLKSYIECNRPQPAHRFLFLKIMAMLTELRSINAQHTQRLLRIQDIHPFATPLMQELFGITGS
# Experiment: Human pregnane X receptor (PXR) small molecule agonists, qHTS assay (AID 1346982); note: nearly all actives have a fitted effect of over 35% in size
# Conditions: PXR-Luc HepG2, CYP3A4 luciferase reporter, 24 h; series mostly up to 92.4 µM
# Text: National Center for Advancing Translational Sciences [NCATS]
# NIH Chemical Genomics Center [NCGC]
# U.S. Environmental Protection Agency [EPA]
# National Institutes of Environmental Health Sciences [NIEHS]
# National Toxicology Program [NTP]
# The human pregnane X receptor (hPXR) regulates the expression of several drug metabolizing enzymes and induction of these proteins is a major mechanism for developing drug resistance in cancer. One such key enzyme catalyzing the drug metabolism is cytochrome P450 3A4 (CYP3A4). Changes in CYP3A4 expression affect drug metabolism, thereby reducing the therapeutic efficacy and altering toxicological response to a drug and which finally causes adverse drug interaction. To screen Tox21 libraries for compounds that activate hPXR-mediated CYP3A4 gene expression, PXR-Luc HepG2 cells were used.
# PXR-Luc HepG2 cells were dispensed at 2,000 per well in 5uL of assay medium containing 5% charcoal-stripped FBS into white solid bottom 1536-well plates (Corning Life Sciences, Corning, NY) using a Multidrop Combi (Thermo Scientific, Waltham, MA) dispenser. The assay plates were incubated at 37 C and 5% CO2 for 5hr, and then 23nL of compounds dissolved in DMSO and positive control were transferred using a Pintool station (Wako, San Diego, CA). The assay plates were incubated at 37C and 5% CO2 for 24hr. For luciferase read, 4uL of ONE-Glo reagent (Promega Corporation, Madison, WI) was added to each well of the assay plates using Flying Reagent Dispenser (FRD, Aurora Discovery, San Diego, CA) and incubated the assay plates at room temperature for 30min. The luminescence signal was quantified using a ViewLux plate reader (Perkin Elmer, Shelton, CT).
# Potency is the fitted concentration of half-maximal effect.
row,Structure (SMILES),Potency
1,CC(=O)OC1CC(C)OC(C)O1 (stereo not given),inactive
2,COc1ccc(C)cc1N,inactive
3,O=C(O)CCCCCCCCC(=O)O,inactive
4,CC1(C)OC[C@@H]2O[C@@]3(C(=O)O)OC(C)(C)O[C@H]3[C@@H]2O1,inactive
5,Brc1ccc(Br)c(Br)c1,inactive
6,COCCCN,inactive
7,C[Si]1(C)O[Si](C)(C)O[Si](C)(C)O[Si](C)(C)O1,inactive
8,c1ccc2c(c1)Cc1ccccc1-2,inactive
9,CCCCC(C=O)CC (stereo not given),inactive
10,CC1(C)S[C@@H]2[C@H](NC(=O)COc3ccccc3)C(=O)N2[C@H]1C(=O)O,inactive
11,CC(C)OP(=O)(CP(=O)(OC(C)C)OC(C)C)OC(C)C,27.3 µM (active) and inactive
12,CC1(C)NC(=O)NC1=O,inactive
13,CCO[Si](CCC#N)(OCC)OCC,inactive
14,CCNc1ccccc1,inactive
15,CCCCCCCCCCCCCCCCO,inactive
16,CCCCCCCO,inactive
17,C=CC[N+](C)(C)CC=C,54.9 µM (active) and inactive
18,Clc1ccccn1,inactive
19,O=C1c2ccccc2CCc2ccccc21,55.6 µM (active) and inactive
20,CC1(C)CC(N)CC(C)(CN)C1 (stereo not given),49.3 µM (active) and 24.3 µM (active)

row,Structure (SMILES),Potency
1,CC(=O)OCc1ccco1,60.8 µM (active) and inactive
2,NCCNCCN,inactive
3,CC(=O)CCC=C(C)C,inactive
4,CC(C)OC(=O)COc1ccc(Cl)cc1Cl,inactive
5,O=C1CCCC1,inactive
6,C=CCc1ccc(OC)c(OC)c1,inactive
7,O=C1C(c2[nH]c3ccccc3c2O)=Nc2ccccc21,inactive
8,CCCCCCC=O,inactive
9,CC(=O)OCc1ccccc1,inactive
10,O=C(OCC1CCC2OC2C1)C1CCC2OC2C1 (stereo not given),inactive
11,NCCN1CCNCC1,inactive
12,CCCOC(=O)c1ccccc1,inactive
13,Cc1ccc([N+](=O)[O-])cc1S(=O)(=O)O,inactive
14,CNC(=O)Oc1ccc2c(c1)[C@]1(C)CCN(C)[C@@H]1N2C,inactive
15,CC(=O)c1ccc(O)cc1,inactive
16,CN(C)CCOC(=O)COc1ccc(Cl)cc1,inactive
17,CCCCCC(=O)O,inactive
18,NCCCCCCN,inactive
19,COc1ccc(CCC(C)=O)cc1,inactive
20,CCCCCCCCCCN,inactive
